From publication PMC5540273 (PLoS ONE, 2017)

Columns and labels:
Conditions in all cases: concentration: 1 μM, replicates: in singlicate; n = 1
DLK = system: T1, DLK
T1 construct: gene MAP3K12

DMPK2 = system: T2, DMPK2
T2 construct: gene CDC42BPG

DMPK = system: DMPK
DRAK1 = system: T3, DRAK1
T3 construct: gene STK17A

DRAK2 = system: T4, DRAK2
T4 construct: gene STK17B

DYRK1A = system: DYRK1A
DYRK1B = system: DYRK1B
DYRK2 = system: DYRK2
EGFR = system: EGFR
EIF2AK1 = system: EIF2AK1
EPHA1 = system: EPHA1
EPHA2 = system: EPHA2
EPHA3 = system: EPHA3
EPHA4 = system: EPHA4
EPHA5 = system: EPHA5
EPHA6 = system: EPHA6
EPHA7 = system: EPHA7
EPHA8 = system: EPHA8
EPHB1 = system: EPHB1
EPHB2 = system: EPHB2
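Also: KINOMEscan kinase panel screen.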

SMILES	%Inh (DLK) [%]	%Inh (DMPK2) [%]	%Inh (DMPK) [%]	%Inh (DRAK1) [%]	%Inh (DRAK2) [%]	%Inh (DYRK1A) [%]	%Inh (DYRK1B) [%]	%Inh (DYRK2) [%]	%Inh (EGFR) [%]	%Inh (EIF2AK1) [%]	%Inh (EPHA1) [%]	%Inh (EPHA2) [%]	%Inh (EPHA3) [%]	%Inh (EPHA4) [%]	%Inh (EPHA5) [%]	%Inh (EPHA6) [%]	%Inh (EPHA7) [%]	%Inh (EPHA8) [%]	%Inh (EPHB1) [%]	%Inh (EPHB2) [%]
CN1C(=O)C(Nc2ccccc2)=C(c2ccccc2)C1=O [SB-300079]	1	0	0	0	0	0	17	10	16	0	0	0	0	0	4	0	0	0	17	0
CCCNC(=O)Nc1ccc(Oc2ncnc3ccn(C)c23)cc1	0	0	0	0	12	16	68	24	15	0	0	0	0	3	12	8	0	0	1	20
Cc1nc(N(C)[C@H]2CN(C(=O)CC#N)CC[C@H]2C)c2cc[nH]c2n1	0	5	0	0	0	0	0	7	0	0	0	0	28	20	2	0	10	12	8	0
O=C(NCCNc1ccnc(Nc2ccc(F)cc2)n1)Nc1ccc2c(c1)OCO2 [GSK1379882]	5	11	0	10	0	7	0	23	0	0	15	0	0	0	0	0	0	0	18	0
O=C(NCc1cccs1)c1cc(C(=O)c2c(Cl)cccc2Cl)c[nH]1 [GW823670]	0	4	6	4	0	0	16	0	0	0	0	0	1	4	0	0	0	4	4	0
Nc1ncnc2c1ncn2-c1cccc2ccccc12 [SKF-97184]	0	0	0	7	0	0	30	6	45	0	0	0	0	3	0	0	0	0	0	12
Cc1cccc(-c2cc(-c3c[nH]nc3-c3ccccn3)ccn2)c1 [GW679395]	13	1	0	0	0	24	0	0	31	0	38	7	0	22	0	13	0	13	33	17
CCC(=O)c1c(-c2ccccc2)c2cc(Cl)ccc2c(=O)n1Cc1cc(S(C)(=O)=O)n(CC(F)F)n1	0	0	0	0	0	0	13	17	1	0	2	0	7	2	0	2	0	0	0	0
CCc1ccc(-c2ccc3c(c2)-c2nn(C)cc2S(=O)(=O)N3C)cc1	0	0	0	0	0	0	0	0	0	0	4	25	0	0	0	0	0	0	0	0
